Screening data deposited in PubChem by Emory University Molecular Libraries Screening Center.
The entries come from a sample that favours hits as a whole.
14-3-3g Raf: 14-3-3 gamma protein interaction modulation | P61981 | FP, 14-3-3gamma / TMR-pS259-Raf peptide binding | inhibition, % at 40 µM | 0.19% of 160,000 active | AID 422; in the data active = inhibition above about 30%;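 note: 0% = protein plus tracer without compound and 100% = blank with tracer alone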
Target sequence (P61981 whole entry, looked up): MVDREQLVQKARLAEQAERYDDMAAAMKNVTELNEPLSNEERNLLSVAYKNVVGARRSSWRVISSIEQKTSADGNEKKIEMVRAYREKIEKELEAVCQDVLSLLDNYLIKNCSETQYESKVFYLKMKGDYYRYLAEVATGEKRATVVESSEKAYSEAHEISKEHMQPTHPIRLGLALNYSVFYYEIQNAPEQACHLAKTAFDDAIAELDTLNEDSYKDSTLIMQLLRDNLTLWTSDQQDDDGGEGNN
An asterisk follows results filed as active; ! = repeats disagree.

SMILES	14-3-3g Raf
CSc1nnc2c(n1)OC(c1ccc(Br)s1)Nc1ccccc1-2 (stereo unspecified)	-18.2
COc1ccccc1NC(=O)c1cc2ccccc2c(C=Nc2ccc(NC(C)=O)cc2)c1O	72.7*
O=C1c2ccc3c4c(ccc(c24)C(=O)N1c1ccc(O)cc1)C(=O)N(c1ccc(O)cc1)C3=O	-15.6
COc1ccccc1-n1nnnc1SCc1cc2c(cc1Br)OCO2	50.4*
O=C1c2cccc(Cl)c2C(=O)c2c1cccc2N1CCOCC1	3.6
COC(=O)c1ccc(-c2csc(NC(=O)c3ccc(S(=O)(=O)N4CCOCC4)cc3)n2)cc1	1.6
CCOC(=O)N1CCN(S(=O)(=O)c2ccc(OC)c3ccccc23)CC1	-2.7
CCOc1cccc(=Nc2cc(C)c(C)cc2N)c2c(C)n(-c3cccc(OC)c3)c(C)c12	-63.5
C=CCSc1nnc2c(n1)OC(c1ccccc1C)Nc1ccccc1-2 (stereo unspecified)	-7.0
O=C1c2cccc3c(N4CCCC4)ccc(c23)C(=O)N1c1ccccc1	-24.4
O=C1c2ccccc2-c2onc3ccc(NCc4ccco4)c1c23	81.9*
CCn1c(CSc2nnc3ccccn23)nc2cc(C(=O)O)ccc21	138.6*
CCOC(=O)Cc1c(-[n+]2ccccc2)[nH]c2ccccc12	-13.6
CCn1c[n+](CC(O)COc2cccc(OC)c2)c2cc(C)c(C)cc21 (stereo unspecified)	-6.6
Cc1cc([N+](=O)[O-])ccc1-c1ccc(C=Cc2ccc3cccc(O)c3n2)o1	143.5*
CSc1nnc2c(n1)OC(c1ccccc1Br)Nc1ccccc1-2 (stereo unspecified)	41.1*
CCOC(=O)N1CCC(NC(=O)CSCc2nc(-c3ccc(OC)c(OC)c3)oc2C)CC1	60.7*
CC(C(=O)N1CCOCC1)N1C(=O)c2ccccc2C1=O (stereo unspecified)	-4.8
OC(CN1CCOCC1)CN(c1ccccc1)c1ccccc1 (stereo unspecified)	92.3*
COc1cc(NS(=O)(=O)c2ccc(C)cc2)c2ncccc2c1	-8.1
O=C(Nc1cccc(Cl)c1)c1ccc(F)c(S(=O)(=O)N2CCCc3ccccc32)c1	-8.2
Cc1onc(-c2ccccc2Cl)c1C(=O)Nc1ccc(S(=O)(=O)N2CCC(C)CC2)cc1	-10.2
COC(=O)Cn1nc2c3c(cccc31)C(=O)c1ccccc1-2	-11.3
Cc1nc2c(C(=O)NCc3ccco3)cnn2c(C)c1Cc1ccc(Cl)cc1	-3.5
Cc1ccc2cc3cc(C(=O)NC4CC4)oc3nc2c1	36.2*
SMILES	14-3-3g Raf
O=C(Nc1ccc(F)cc1)N1CCn2c(nc3ccccc32)C1	-3.4
COc1cc(C=Nc2ccc(N(C)C(C)=O)cc2)ccc1OC(C)=O	3.2
COc1cc([N+](=O)[O-])cc2c1NC(c1ccccc1Cl)C1CC=CC21 (stereo unspecified)	-44.3
COc1ccc2cc3cc(C(=O)N4CCCC4)oc3nc2c1	-3.4
C=CCN(CC=C)C(=O)C[n+]1cccc(C(N)=O)c1	0.7
CC1=NN(c2nc3ccccc3s2)C(O)(C(F)(F)F)C1 (stereo unspecified)	6.9
CC(C)C1=CC23CCC4C(C)(C(=O)O)CCCC4(C)C2CC1C1C(=O)OC(=O)C13 (stereo unspecified)	47.0*
CCN(CC)C(=O)c1ccc2c(c1NCCO)C(=O)c1ccccc1C2=O	-310.5
c1ccc(OCCN2CCOCC2)cc1	-0.1
CCSc1nnc2c(n1)OC(c1ccc(CC)cc1)Nc1ccccc1-2 (stereo unspecified)	18.2
O=C(Cn1cc2c(n1)CCCC2)NCc1cccs1	-3.9
O=C(c1c[nH]c2ccc(S(=O)(=O)N3CCCCC3c3cccnc3)cc2c1=O)N1CCCC1 (stereo unspecified)	-9.3
CCC(C#N)C12CC3CC(CC(C3)C1)C2 (stereo unspecified)	-0.1
Cc1cccc(-c2nc3ccccc3c(=O)[nH]2)c1	-47.5
CCCCN(c1ccccc1)c1ncnc2c1cnn2-c1ccccc1	-9.2
COc1ccc(CC(=O)N2CC(=O)Nc3ccc(Cl)cc3C2c2ccc(F)cc2)cc1 (stereo unspecified)	0.5
CCCn1cc(SCC(=O)Nc2ccc(Br)cc2)c2ccccc21	5.4
COC(=O)c1ccccc1NS(=O)(=O)c1ccc(C)cc1	8.3
COc1ccc(CNC(=O)CSc2cc(=O)n(C)c3ccccc23)c(OC)c1	-15.3
CC12c3ccccc3C(c3ccccc31)C1C(=O)N(Cc3ccccc3)C(=O)C12 (stereo unspecified)	4.5
CSc1nc2c(sc3ccccc32)c(=O)n1Cc1ccc(C)cc1	-5.5
Clc1cccc(C2CC(c3ccc(I)cc3)Nc3ncnn32)c1 (stereo unspecified)	2.8
CCOc1ccc(S(=O)(=O)N=C2C=C(Nc3ccc(OC)cc3)C(=O)c3ccccc32)cc1	-3.1
Cc1nc2cc(C(=O)O)ccc2n1-c1ccccc1	-2.8
CSc1cccc(NC(=O)C2CCC(CNS(=O)(=O)c3ccc(Br)s3)CC2)c1 (stereo unspecified)	-7.3
SMILES	14-3-3g Raf
O=C(COc1ccc2c(c1)C(=O)CC1(CCCCC1)O2)NCc1ccccc1	-0.8
COc1ccc(CCNC(=O)c2cnc3n(c2=O)CCS3)cc1OC	-2.4
O=[N+]([O-])c1ccc(N2CCCC2)c(S(=O)(=O)N2CCOCC2)c1	-4.5
CC1(C)CC(=O)C2=C(C1)N(Cc1cccnc1)C(=O)C2(NC(=O)C1CC1)C(F)(F)F (stereo unspecified)	13.1
O=C(Nc1cccc(NC(=O)c2cccc(Cl)c2)c1)c1ccc(-c2ccccc2)cc1	0.0
COc1ccc(OC)c(NC(=O)COc2ccccc2C(C)C)c1	-2.2
O=C1c2ccccc2C(=O)c2c(Br)ccc(O)c21	-5.2
CC1=NN(C(=O)c2csc3c2CCC(C)C3)C(O)(C(F)(F)F)C1 (stereo unspecified)	-3.9
COC(=O)c1[nH]c(C)c(/C(O)=C2\C(=O)C(=O)N(CCN3CCOCC3)C2c2cccnc2)c1C (stereo unspecified)	7.7
CCCCn1c(SCC(=O)NCc2ccco2)nnc1-c1ccoc1C	-0.9
O=C1c2ccccc2C(=O)c2c1ccc(C(=O)N1CCCC1)c2NCCO	-243.9
Cn1c(=O)c(NCCO)c2c3c(cccc31)C(=O)c1ccccc1-2	168.5*
Cc1ccccc1NC(=O)c1cc2ccccc2c(C=Nc2ccc([N+](=O)[O-])cc2O)c1O	-105.5
CC(C)NC(=O)N1CCOCCOCCN(C(=O)NC(C)C)CCOCCOCC1	4.2
O=C(NCc1cccnc1)c1c(O)c2cccc3c2n(c1=O)CCC3	-10.4
O=[N+]([O-])c1ccc(NCCCNS(=O)(=O)c2ccc(Cl)cc2)cc1	-7.6
O=C(O)c1cc(-c2ccco2)[nH]n1	5.3
Nc1cc(-c2ccco2)no1	-3.7
O=[N+]([O-])c1cc(Oc2ccc(Cl)cc2)c2c(c1)Oc1ccccc1C=C2	-7.8
O=C(O)CC(C(=O)OC1CCCCC1)N1CCOCC1 (stereo unspecified)	3.1
CN(C)c1ccc(/C=C2\C(=O)Nc3ccccc32)cc1	38.3*
O=C(O)c1c[nH]c2ccc(S(=O)(=O)N3CCCCC3c3cccnc3)cc2c1=O (stereo unspecified)	57.2*
Cc1ccc(S(=O)(=O)N2CCC(C(=O)NC(C)c3ccccc3)CC2)cc1 (stereo unspecified)	1.3
CCOC(=O)c1cc2c(=O)n3ccccc3nc2n(C(C)C)c1=NC(=O)c1ccc(C(F)(F)F)cc1	-7.8
COc1ccc(OC)c(-n2cnc3cc(C(=O)O)ccc32)c1	-19.3
CCSc1nnc2c(n1)OC(c1ccccc1C)Nc1ccccc1-2 (stereo unspecified)	41.0*
COc1ccc(CNC(=O)Cn2cc3c(n2)CCCCC3)cc1	2.2
Clc1cc2c(cc1CSc1nnnn1-c1ccccc1)OCO2	-1.1
CCCCSc1nnc2c(n1)OC1(CCCC1)Nc1ccccc1-2	116.9*
